# Test results reported in article PMC4336329 (PLoS ONE, 2015).
# Hit rate of the full screen: of about 310,000 compounds, about 14,000 (4.5%) showed an effect of 50% or more. Effects have a minus sign here. For the sample, strong results were picked, then their nearest neighbours and some compounds at random.
# Biological target: human ether-à-go-go-related gene (hERG) potassium channel (human, UniProt Q12809)
# Assay: primary screen, population patch clamp on CHO cells stably expressing hERG; higher = less effect of the substance
# 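Note: peak tail current of the secondary pulse compared with the same well before compound.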
# Chain of human ether-à-go-go-related gene (hERG) potassium channel (Q12809 whole entry, looked up): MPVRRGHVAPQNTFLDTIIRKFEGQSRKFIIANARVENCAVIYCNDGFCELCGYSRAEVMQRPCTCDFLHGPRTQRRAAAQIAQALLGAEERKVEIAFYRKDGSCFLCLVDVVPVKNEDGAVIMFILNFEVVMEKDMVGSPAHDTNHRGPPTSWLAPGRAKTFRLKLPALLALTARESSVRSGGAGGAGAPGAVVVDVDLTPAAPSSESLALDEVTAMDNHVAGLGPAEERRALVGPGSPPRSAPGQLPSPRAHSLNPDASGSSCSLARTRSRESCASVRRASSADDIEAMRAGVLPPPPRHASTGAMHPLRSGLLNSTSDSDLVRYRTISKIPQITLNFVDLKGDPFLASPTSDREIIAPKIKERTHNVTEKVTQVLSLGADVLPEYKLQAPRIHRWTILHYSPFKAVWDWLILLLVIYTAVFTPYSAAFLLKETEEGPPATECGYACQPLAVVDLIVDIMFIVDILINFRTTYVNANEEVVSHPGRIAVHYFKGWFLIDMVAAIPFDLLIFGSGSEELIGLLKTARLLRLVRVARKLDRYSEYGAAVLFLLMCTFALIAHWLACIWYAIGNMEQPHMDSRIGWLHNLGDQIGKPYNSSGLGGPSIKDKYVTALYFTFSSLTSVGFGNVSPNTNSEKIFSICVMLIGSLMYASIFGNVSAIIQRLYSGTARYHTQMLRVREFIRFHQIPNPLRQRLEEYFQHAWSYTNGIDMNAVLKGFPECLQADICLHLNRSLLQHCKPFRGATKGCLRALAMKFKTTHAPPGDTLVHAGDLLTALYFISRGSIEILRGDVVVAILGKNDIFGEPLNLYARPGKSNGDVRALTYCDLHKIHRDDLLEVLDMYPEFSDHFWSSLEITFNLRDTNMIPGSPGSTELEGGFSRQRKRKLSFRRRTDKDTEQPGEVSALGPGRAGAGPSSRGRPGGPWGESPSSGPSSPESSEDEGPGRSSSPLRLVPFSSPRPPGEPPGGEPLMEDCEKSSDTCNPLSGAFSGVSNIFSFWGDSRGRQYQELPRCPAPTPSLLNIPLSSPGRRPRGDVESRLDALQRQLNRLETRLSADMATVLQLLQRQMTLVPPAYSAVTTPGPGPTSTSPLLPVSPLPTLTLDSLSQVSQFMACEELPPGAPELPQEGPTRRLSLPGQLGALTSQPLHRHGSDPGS
row,SMILES,"hERG current change (%, negative = inhibition) at 10uM"
1,COc1ccc(C2C(=O)N(C3CCCCC3)CC(=O)N2Cc2ccco2)cc1 (stereo not drawn),-53.7%
2,CCOC(=O)c1[nH]cnc1C(=O)O,-2.12%
3,Cc1ccc(CNC(=O)CC(C)S(=O)(=O)c2ccc3c(c2)NC(=O)CO3)cc1 (stereo not drawn),-22.1%
4,CC1=Nc2ccc(Br)cc2C(c2ccccc2)N1CC(=O)O (stereo not drawn),33.7%
5,COc1ccc(NC(=O)c2ccc(OC)cc2)cc1,-30%
6,CCOc1ccc(Nc2ccc([N+](=O)[O-])c3nonc23)cc1,-53.9%
7,NC(=S)N/N=C1\CC(n2nnn(-c3cccc(Cl)c3)c2=S)C2COC1O2 (stereo not drawn),-26.8%
8,O=C(Cc1coc2cc3c(cc12)CCC3)NCC1(N2CCCCC2)CCCCC1,-76.9%
9,CN(CC(=O)Nc1ccccc1Cl)C(=O)COC(=O)C1CCN(c2ccc(C(F)(F)F)cn2)CC1,-29.8%
10,O=C(Cn1c(=O)cnc2ccccc21)NNC(=O)c1ccccc1Cl,4.84%
11,COc1ccccc1CCNCc1ccc(OC)c(OC)c1OC.O=C(O)C(=O)O,15.5%
12,Cc1c(C(=O)C(=O)N2CCN(Cc3ccc4c(c3)OCO4)CC2)c2ccccc2n1C,-8.7%
13,CN(C)C1=NCCN1CCC1CCCC1,1.87%
14,COc1ccc(OC)c(C2=NOC(C(=O)NCc3cccnc3)C2)c1 (stereo not drawn),-62%
15,CN(C)C(=O)N1CCCC(C(=O)NCc2cccs2)C1 (stereo not drawn),1.62%
16,CCN(CC)CCCNC(=O)CSc1nc2c(c(C(F)(F)F)n1)CCc1ccccc1-2,-52.2%
17,CCOC(=O)C1(CCOc2ccccc2)CCN(Cc2nccn2CC)CC1,-58.2%
18,c1cncc(CNc2ncnc3sc4c(c23)CCCC4)c1,-78%
19,CC1=C(C(=O)OCc2ccccc2)C(c2cccc3ccccc23)NC(=O)N1CCCC(=O)O (stereo not drawn),20.8%
20,Cc1cc(OCC(=O)NCC(O)c2ccccc2)c2c3c(c(=O)oc2c1)CCCC3 (stereo not drawn),12.1%
21,COc1ccccc1CNc1nc2ccccc2n1CCN1CCCCC1,-61.5%

row,SMILES,"hERG current change (%, negative = inhibition) at 10uM"
1,CCOC(=O)C1(Cc2ccc(OC)cc2)CCN(C(=O)c2cccc3nccnc23)CC1,-31.4%
2,CCOc1ccc2nc(NC(=O)Cn3cnc4c3c(=O)n(C)c(=O)n4C)sc2c1,-41.9%
3,COc1ccc(N2CCN(C(=O)CCc3nnc4ccc(N5CCOCC5)nn34)CC2)cc1,-5.83%
4,CCOC(=O)c1c(C)[nH]c(C(=O)N2CCCC(C(=O)c3cccc(OC)c3)C2)c1C (stereo not drawn),-8.55%
5,CC(=O)c1cc(C(=O)Nc2ccc3ccccc3c2)c(C)o1,13.8%
6,CN1CCN(c2ccccc2NC(=O)c2ccc(OCc3ccccc3)cc2)CC1,-41.9%
7,Cc1c(C)n(C)c2ccc(C(=O)NCCCN3CCCC3)cc12,-23.8%
8,N=C1/C(=C\c2coc3ccccc3c2=O)C(=O)N=C2SC(c3ccncc3)=NN12,-59%
9,COc1ccc(Cn2c(O)c(C=Nc3ccc(O)cc3)c3ccccc3c2=O)cc1,1.27%
10,COc1ccc(N2CCC(CNC(=O)Nc3cccc(OC)c3)C2)cc1 (stereo not drawn),-15.7%
11,Cc1sc2ncnc(NCC(c3ccco3)N3CCCC3)c2c1C (stereo not drawn),-51.5%
12,CC1=NN(C(=O)Cc2ccc([N+](=O)[O-])cc2)C(O)(C(F)(F)C(F)(F)F)C1 (stereo not drawn),-12.4%
13,O=C(c1ccco1)N1CCN(S(=O)(=O)c2cc(Cl)ccc2Cl)CC1,-21.5%
14,CCN1CCc2c(C#N)c(N3CCCCC3)nc(NCc3ccccc3)c2C1,-39.8%
15,N#CC(C#N)=NNc1ccc([N+](=O)[O-])cc1,-2.55%
16,Cn1c(=O)c2c(nc(CN3CCN(C(=O)c4ccco4)CC3)n2CCc2ccccc2)n(C)c1=O,-66.3%
17,CCCCN(CC)CCCNC(=O)c1cc2c(-c3ccc(OC)c(OC)c3)nn(C)c2s1,-7.25%
18,CCCC(c1nnnn1Cc1ccco1)N1CCN(c2ccccc2)CC1.Cl (stereo not drawn),-19.6%
19,CCn1c(SCC(=O)N=Nc2c(O)[nH]c3ccccc23)nnc1-c1ccc(C(C)(C)C)cc1,-5.11%
20,CCOC(=O)C1CCN(c2c(N3CCCC(C(=O)OCC)C3)c(=O)c2=O)CC1 (stereo not drawn),-22.8%
21,Cc1cc(O)c(C(C[N+](=O)[O-])c2ccc(Cl)cc2Cl)c(=O)o1 (stereo not drawn),6.51%

row,SMILES,"hERG current change (%, negative = inhibition) at 10uM"
1,CCOC(=O)c1cnc2c(C)cc(C)cc2c1Nc1ccc(S(=O)(=O)Nc2ncccn2)cc1,-0.317%
2,O=C(CSc1nc2nn(-c3ccccc3)c(=O)c-2c2n1CCCCC2)NCCCc1ccccc1,-63.1%
3,COc1ccc(-n2cc(CNCCN3CCOC3=O)c(-c3ccccc3Cl)n2)cc1,-18.5%
4,O=C(C1CCC(=O)N(C2CCCCCC2)C1)N1CCN(c2ccccc2Cl)CC1 (stereo not drawn),-42.9%
5,CCOC(=O)c1cnc(SCCN2CCOCC2)nc1N,9.59%
6,CCOC(=O)c1ccc(NC(=O)c2c(C)[nH]c(C(=O)OCC)c2C)cc1,-6.95%
7,CC(C)c1ccc2c(c1)C(N1CCN(C)CC1)Cc1cccnc1S2.O=C(O)/C=C\C(=O)O (stereo not drawn),-50.6%
8,Cc1ccc(-n2[nH]c(C)c(C=Nc3cc(C)ccn3)c2=O)cc1,-1.12%
9,CN1CCN(C2Cc3ccccc3Sc3cc(C(F)(F)F)ccc32)CC1.O=C(O)/C=C\C(=O)O (stereo not drawn),-70.2%
10,CCOc1ccc(C(=O)CCC(=O)Nc2cc(C)ccn2)cc1,11.8%
11,Cc1ccccc1/C=N/NC(=O)Cc1ccc(Cl)cc1,17%
12,COc1ccc(-c2nnnn2C)cc1S(=O)(=O)Nc1ccc(C)cc1C,-7.53%
13,O=C(Nc1ccc(N2CCCC2)cc1)c1ccc2ccccc2c1,0.743%
14,COC(=O)c1c(C(=O)OC)c2cc(C)ccn2c1Cl,-24.9%
15,Cc1ccc(S(=O)(=O)NC(C)c2ccccc2)cc1[N+](=O)[O-] (stereo not drawn),9.16%
16,Cc1ccccc1CNC(=O)CC1C(=O)NCCN1CC1CCCCC1 (stereo not drawn),6.33%
17,COc1ccc(-c2oc3ncn(Cc4ccco4)c(=N)c3c2-c2ccc(OC)cc2)cc1,-49.4%
18,COc1ccc(NC(=O)CSc2nnc(Cc3ccccc3)c(=O)n2N)c(OC)c1,-18.1%
19,Cc1ccc(/C(N)=N/OC(=O)CSc2ccccc2)cc1,-5.49%
20,COc1ccccc1NC(=O)CCCC(=O)OCC(F)(F)C(F)F,-1.37%
21,COc1ccc(-c2nc(CS(=O)CC(=O)NCc3cccnc3)c(C)o2)cc1OC (stereo not drawn),-2.9%

row,SMILES,"hERG current change (%, negative = inhibition) at 10uM"
1,CN1C(=O)c2cccc(NC(=O)CCc3ccccc3)c2C1=O,-19.6%
2,COC(=O)c1c(NC(=O)c2ccco2)sc(C)c1C,18.1%
3,CC(C)C(=O)c1cn(Cc2ccccc2C#N)c2ccccc12,-10.8%
4,O=C(c1cc(-c2ccc(Br)cc2)on1)N1CCCC1,10.3%
5,Fc1ccccc1CNCCc1ccc2c(c1)OCO2,-7.43%
6,CCOc1ccc(OCC)c(S(=O)(=O)N2CCCCC2C)c1 (stereo not drawn),-52.2%
7,Cc1cccc(CCN2C(N(C)C)=NC[C@@H]2CC(C)C)c1,-18.1%
8,Cc1ccc(-c2nnc(N3CCN(C(=O)CN4CCOCC4)CC3)c3ccccc23)cc1,-31.5%
9,COc1ccc(CNC(=O)CC23CC4CC(CC(C4)C2)C3)cc1,20.4%
10,CCn1c(=O)cc(OCC(=O)NCCCN2CC(C)CC(C)C2)c2ccccc21 (stereo not drawn),-12.5%
11,O=C(C1CC1)N1CCc2cc(Br)cc(S(=O)(=O)NCc3ccco3)c21,-41%
12,CCOC(=O)C1CCN(C(C)C(=O)c2c(C)[nH]c3cc(C)ccc23)CC1 (stereo not drawn),-76.7%
13,O=C(Nc1ccccc1N1CCN(C(=O)c2ccc(Cl)cc2)CC1)c1cccc(F)c1,-78.9%
14,CCc1ccc(N(CC(=O)Nc2ccc(NC(C)=O)cc2)S(=O)(=O)c2ccccc2)cc1,10.5%
15,OC1(c2ccccc2)CN(c2ccccc2)C2=[N+]1CCS2.[Br-] (stereo not drawn),-28.1%
16,CC(=O)C1=C(O)C(=O)N(c2cccc(Br)c2)C1c1ccc(Br)cc1 (stereo not drawn),15.8%
17,O=C(CSc1nnc(COc2ccccc2Cl)o1)NC(=O)NCc1ccco1,-8.18%
18,O=c1n(-c2ccc(Br)cc2)cnn1-c1ncccc1[N+](=O)[O-],-22.1%
19,CN1C(=O)N(C)c2ccc(Br)c3cccc1c23,23.5%
20,CC(=O)Nc1ccc(-c2csc(-c3cccnc3)n2)cc1,3.98%
21,O=c1/c(=C/c2ccco2)sc2nc(-c3ccccc3Br)nn12,12.7%
